# Measured values reported in the supplement of paper PMC8728848.
# This excerpt belongs to a sample that is enriched for the strongest signals.
# Experiments:
# Experiment in all cases: glycan array binding signal (z-score within array); higher = stronger binding
# Settings in all cases: glycan notation: IUPAC condensed, linker removed
# [1] = biological target: Man(a1-3)[Man(a1-6)]Man
# Procedure, shortened: (§1)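 Glycan array data were curated from 3228 arrays in the Consortium for Functional Glycomics database and kept only where the protein sequence was available. Glycan names were converted to IUPAC-condensed notation, and columns mapping to the same glycan were averaged. The binding signal is a within-array Z-score, averaged across arrays of the same protein sequence at different concentrations or buffers and across linkers. Negative Z-scores can be read as non-binding.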
# [2] = biological target: Neu5Ac(a2-3)Gal(b1-3)GlcNAc(b1-2)Man
# Procedure, shortened: as §1
# [3] = biological target: Neu5Ac(a2-3)Gal(b1-3)GlcNAc(b1-6)GalNAc
# Procedure, shortened: as §1
# [4] = biological target: Neu5Ac(a2-3)Gal(b1-4)GlcNAc(b1-3)Gal(b1-4)GlcNAc(b1-3)Gal(b1-4)GlcNAc(b1-2)Man(a1-3)[Neu5Ac(a2-3)Gal(b1-4)GlcNAc(b1-3)Gal(b1-4)GlcNAc(b1-3)Gal(b1-4)GlcNAc(b1-2)Man(a1-6)]GalNAc
# Procedure, shortened: as §1
# [5] = biological target: Neu5Ac(a2-3)Gal(b1-4)GlcNAc(b1-3)Gal(b1-4)GlcNAc(b1-3)GalNAc
# Procedure, shortened: as §1
# [6] = biological target: Neu5Ac(a2-3)Gal(b1-4)GlcNAc(b1-3)GalNAc
# Procedure, shortened: as §1
# [7] = biological target: Neu5Ac(a2-3)Gal(b1-4)GlcNAc(b1-6)GalNAc
# Procedure, shortened: as §1
# [8] = biological target: Neu5Ac(a2-6)Gal(b1-4)GlcNAc(b1-2)[Neu5Ac(a2-6)Gal(b1-4)GlcNAc(b1-4)]Man(a1-3)[GlcNAc(b1-4)][Neu5Ac(a2-6)Gal(b1-4)GlcNAc(b1-2)[Neu5Ac(a2-6)Gal(b1-4)GlcNAc(b1-6)]Man(a1-6)]Man(b1-4)GlcNAc(b1-4)GlcNAc
# Procedure, shortened: as §1
# [9] = biological target: Neu5Ac(a2-6)Gal(b1-4)GlcNAc(b1-3)GalNAc
# Procedure, shortened: as §1
# [10] = biological target: Neu5Ac(a2-6)Gal(b1-4)GlcNAc(b1-6)[Gal(b1-3)GlcNAc(b1-3)]Gal(b1-4)Glc
# Procedure, shortened: as §1
# [11] = biological target: Neu5Ac(a2-6)GalNAc
# Procedure, shortened: as §1
# [12] = biological target: Neu5Ac(a2-6)GalNAc(b1-4)GlcNAc6S
# Procedure, shortened: as §1
# [13] = biological target: Neu5Ac(a2-8)Neu5Ac(a2-3)[Gal(b1-3)GalNAc(b1-4)]Gal(b1-4)Glc
# Procedure, shortened: as §1
# [14] = biological target: Neu5Gc(a2-3)Gal(b1-4)GlcNAc
# Procedure, shortened: as §1
# [15] = biological target: Neu5Gc(b2-6)Gal(b1-4)GlcNAc
# Procedure, shortened: as §1
binder,measurement,setting,value
Cohesin-mDC-ASGPR (Macaca mulatta) (protein) LDITSHHHHHHDDLDAVRIKVDTVNAKPGDTVRIPVRFSGIPSKGIANCDFVYSYDPNVLEIIEIEPGDIIVDPNPDKSFDTAVYPDRKIIVFLFAEDSGTGAYAITKDGVFATIVAKVKEGAPNGLSVIKFVEVGGFANNDLVEQKTQFFDGGVNVGDTTEPATPTTPVTTPTTTDDLDAASSQNSKFQRDLVTLRTDFSNFTSNTVAEIQALTSQGSSVEEMIASLKAEVEVIKQEQQAVHSEMLLRVQRLMQDLNKLTCQVATLKNNASTERTCCPVNWVEHQDSCYWFSRSGMPWAEAEKHCQLENAHLVVINSREEQNFVQEHLSFAYTWMGLSDREGAWKWVDGTDYETGFQNWKPGQPDDWQGHGLGGGEDCAHFHPDGRWNDDVCQRPYYWVCEAGLTQASQESH,glycan array binding signal (z-score),[1],-0.397
same,glycan array binding signal (z-score),[2],-0.342
same,glycan array binding signal (z-score),[3],3.56
same,glycan array binding signal (z-score),[4],-0.248
same,glycan array binding signal (z-score),[5],-0.413
same,glycan array binding signal (z-score),[6],-0.418
same,glycan array binding signal (z-score),[7],3.67
same,glycan array binding signal (z-score),[8],-0.401
same,glycan array binding signal (z-score),[9],2.03
same,glycan array binding signal (z-score),[10],-0.418
same,glycan array binding signal (z-score),[11],3.61
same,glycan array binding signal (z-score),[12],2.56
same,glycan array binding signal (z-score),[13],3.49
same,glycan array binding signal (z-score),[14],-0.399
same,glycan array binding signal (z-score),[15],-0.424
